MCF10A rereplic: DNA re-replication induction in MCF 10a cells; AID 624296; Potency, µM (titrated, usually from 46.1 µM), without a hit: at the top dose activity, positive = re-replication, usual class: activators; MCF 10A DNA re-replication, Hoechst nuclear intensity, 48 h; 2.9% of 350,000 active; note: % of control where 0% means no effect; nearly all actives have a fitted effect of over 50% in size
HT1080NT lethal: kills 2HG-producing HT-1080-NT fibrosarcoma cells; HT-1080-NT fibrosarcoma viability, CellTiter-Glo ATP luminescence, 48 h; Potency, µM (series often up to 46.1 µM), without a hit: at the top dose activity, negative = less viability, hits mostly cytotoxic; 1.6% of 360,000 active; AID 686970;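 note: NT is the 2HG producing partner of a matched IDH1 knockdown line; 0% = DMSO-treated cells and -100% = media-only wells without cells; nearly all actives have a fitted effect of over 55% in size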
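HT-1080-NT; 750 cells/well; 5% FBS RPMI; 48 h compound, 37 degrees C; CellTiter-Glo luminescence; curve fitting and curve-class assignment.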
KB-V1 MDR tox: kills drug-selected multidrug resistant KB-V1 cells. KB-V1 MDR cells viability, CellTiter-Glo, 72 h. Potency, µM (doses to about 46.1 µM), hits mostly cytotoxic. 3.4% of 400,000 active. AID 1347076; note: % is set by controls: 0 for no effect and ±100 for the full control effect; nearly all actives have a fitted effect of over 60% in size
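Luminescent ATP read-out (CellTiter-Glo, 10 min) measures survival of drug-selected KB-V1 MDR cells after 72 h, 37 degrees C compound exposure. Medium: phenol-red-free DMEM, 10% FBS. Values from fitted concentration-response curves.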
SW480 rereplic: inducers of DNA re-replication in SW480 colon cancer cells; SW480 DNA re-replication, Hoechst DNA content imaging, 48 h; Potency, µM (doses to about 46.1 µM), for the others: at the highest dose re-replication activation, most hits filed as activators; 1.8% of 340,000 active; note: % of control where 0% means no effect; nearly all actives have a fitted effect of over 55% in size
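SW480 cells exposed to compounds for 48 hr at 37 C, 5% CO2, then Hoechst-stained 40 min. Nuclear DNA content imaged by fluorescence scanning (405 nm excitation, 500-530 nm emission); re-replication scored as increased high-intensity nuclei.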
HT1080 IDH1KD tx: toxicity to HT-1080 IDH1 knockdown cells (counter line); HT-1080 IDH1 knockdown viability, ATP luminescence, 48 h; Potency, µM (top dose mostly 46.1 µM), inactives show top-dose activity, negative = toxicity, actives largely listed as cytotoxic; 2% of 360,000 active; AID 686971;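 note: 0% = DMSO wells and -100% = cell-free medium wells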
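Assay cells: HT-1080 with IDH1 knockdown, 750 per well, RPMI/5% FBS. Exposure: 48 h at 37 °C following 2 h pre-incubation. Read: CellTiter-Glo luminescence; fitted concentration-response, curve class assigned.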
KB-3-1 tox: KB-3-1 parental cell cytotoxicity. AID 1347075. Potency, µM (titrated, usually from 46.1 µM), hits mostly cytotoxic. KB-3-1 viability, CellTiter-Glo ATP luminescence, 72 h. 1.4% of 400,000 active; note: % is set by controls: 0 for no effect and ±100 for the full control effect; nearly all actives have a fitted effect of over 60% in size
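Cells are dispensed, compounds pinned in, plates held at 37 °C for 72 h, then CellTiter-Glo is added and luminescence read after 10 minutes. Cell line: parental KB-3-1 in phenol-red-free DMEM, 10% FBS.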
Numbers without * were called inactive; i = inactive; u = inconclusive; x = no result given; ! = a repeat was not active; [ ] = another dose, or the depositor's remark. An excerpt weighted towards active compounds, which were near 7.9% of everything screened. Calls come from the whole dose curve; as a rule, active = well fitted curve in the direction sought with a large enough effect; inconclusive = small, poorly fitted or top-dose-only effect, or another doubt; inactive = no such curve, though single readings can be large; an effect the other way counts as inactive or inconclusive. Potency is the fitted concentration of half-maximal effect.

SMILES | MCF10A rereplic | HT1080NT lethal | KB-V1 MDR tox | SW480 rereplic | HT1080 IDH1KD tx | KB-3-1 tox
Oc1c(CN2CCN(c3ccccc3)CC2)cc(Br)c2cccnc12 | -2% | u | i | 18µM* | u | u
Nc1[nH]n2c(=O)c3c(nc2c1N=Nc1ccccc1)CCCC3 | u | -13% | 13µM* | 12% | -23% | 12µM*
CCOc1cc(/C=N/NC(=O)CN(CCc2ccccc2)S(=O)(=O)c2ccc(NC(C)=O)cc2)ccc1O | 1% | u | u | -3% | -18% | i
Cc1ccc2oc(C(=O)Nc3c(C(=O)c4ccc(C)c(F)c4)oc4ccccc34)cc(=O)c2c1 | x | x | i | x | x | i
Cc1cccc(C(=O)Nc2nnc(SCC(=O)Nc3ccc4c(c3)oc3ccccc34)s2)c1 | u | u | i | -3% | u | i
CCOCCc1nnc(NC(=O)C(=O)c2cc(C)n(-c3ccc(C)cc3C)c2C)s1 | x | x | i | x | x | i
Cc1ccc(OCC(=O)Nc2ccccc2C(=O)OCc2cc(=O)n3ccsc3n2)cc1C | x | x | i | x | x | i
CNS(=O)(=O)c1ccc(CNC[C@H]2O[C@@H](n3cnc(C(N)=O)n3)[C@H](O)[C@@H]2O)cc1 | -19% | -1% | i | -6% | 3% | i
O=[N+]([O-])c1ccc(/C=C/C2=NN(c3ccccc3)C(c3ccco3)C2)o1 (centres undefined) | 3% | -15% | u | -5% | u | 7.3µM*
Cc1cc(C)c(C(=O)/C=C/c2ccc(C(C)C)cc2)c(=O)[nH]1 | 13µM* | -21% | 16µM* | u | 16µM* | i
Oc1cccc(C2c3[nH]c4ccccc4c3CCN2Cc2ccoc2)c1 (centres undefined) | 19% | 1% | i | -10% | -3% | i
Cc1noc2ncnc(Sc3ccc(Cl)cc3)c12 | 12µM* | u | i | u | 4%[9.24 µM] | u
Cc1cccc(NC(=O)N2CCC(c3nc4ccccc4o3)CC2)c1 | -10% | 2% | 18µM* | -8% | -6% | i
CC1C(=O)N(c2ccc(S(=O)(=O)N(C)C)cc2)C1(/C=C/c1ccccc1)C(=O)NC1CCCC1 (centres undefined) | 15% | -5% | u | 5% | 1% | i
CC(=O)NC(c1cccc(F)c1)c1nc(-c2cccc(C(C)C)c2)cs1 (centres undefined) | x | -23% | i | x | -20% | i
CC(=O)c1ccc(-n2cc(-c3ccc(C(C)(C)C)cc3)[n+]3c2SCCC3)cc1 | -48% | u | i | -12% | u | u
CCN1/C(=C/c2ccc3cc(C)cc(C)c3[n+]2CC)Sc2cc(C)ccc21 | 5.8µM* | 7.3µM* | i | 0% | u | i
COc1ccc(CNc2ccc3c(c2)ncn3-c2ccccc2OC)cc1 | 18% | -9% | 16µM* | u | -18% | i
COC(=O)c1ccc(C2N=C(c3cccs3)CC(c3ccccc3O)N2)cc1 (centres undefined) | 18µM* | u | i | u | u | i
O=C(Nc1ccc(F)cc1)c1cccc(N2C(=O)C3C4CCC(C4)C3C2=O)c1 (centres undefined) | -2% | 3% | 10µM* | 1% | -1% | u
O=C(Cc1ccc(F)cc1)Nc1cccc(-c2cn3c(n2)SCC3)c1 | 12% | -12% | 18µM* | -2% | -11% | i
Cc1nc(N)c(C#N)c(-c2ccc3c(c2)OCO3)c1C | u | -1% | i | -4% | 9% | i
CCOC(=O)c1ccccc1NC(=O)Cn1ncc2c([nH]c3ccccc32)c1=O | x | x | i | x | x | i
O=C(C=Cc1ccc2c(c1)OCO2)c1ccccc1 | 18µM* | u | i | u | 16µM* | i
COc1ccc(CNC(=O)c2sc(=O)n(Cc3ccc(S(=O)(=O)N(C)C)cc3)c2C)cc1 | x | -22% | u | x | u | u
SMILES | MCF10A rereplic | HT1080NT lethal | KB-V1 MDR tox | SW480 rereplic | HT1080 IDH1KD tx | KB-3-1 tox
CCN(CC)C(=O)c1sc(NC(=O)c2ccc(Br)o2)c(C(=O)OC)c1C | u | 9% | 9.2µM* | 9% | 7% | i
COc1cc(C(=O)Nc2nc(-c3ccc(C)cc3)cs2)ccc1OCC(=O)N1CCOCC1 | 21% | -20% | i | -88% | -3% | i
CN(C)C=NC(=O)c1ccc(N2CCN(c3ncc(C(F)(F)F)cc3Cl)CC2)cc1 | 15µM* | u | i | -1% | u | i
Cn1c(N)cc(=O)n(Cc2ccccc2)c1=O | -11% | 5% | i | -6%[9.22 µM] | 9% | i
COC(CNC(=O)C1CCN(C(=O)c2cc3oc(C)cc3n2Cc2c(F)cccc2Cl)CC1)OC | 0% | 4% | 8.2µM* | -37% | -16% | u
N#Cc1c(Cl)nsc1NC(=O)c1ccccc1 | u | 8.2µM* | 7.3µM* | 1% | 13µM* | u
O=C(NCc1cccc(F)c1)c1cccc2c1C(=O)c1ccc(N3CCC(Cc4ccccc4)CC3)cc1S2(=O)=O | 12µM* | 27% | i | -2% | 0% | i
CCOc1ccc(NC(=O)c2ccc(NC(=O)CCS(=O)(=O)c3cccs3)cc2)cc1 | x | x | i | x | x | i
CCN1CCN(C(=O)c2ccc3c(c2)c(C)c(C)n3Cc2ccccc2)CC1 | u | -2% | i | -2% | -22% | i
C[C@@H]1[C@H](O)[C@@H](C)/C=C/C=C/C=C/C=C/C=C/C=C/C=C/[C@H](O[C@@H]2O[C@H](C)[C@@H](O)[C@H](N)[C@@H]2O)C[C@@H]2O[C@](O)(C[C@@H](O)C[C@@H](O)[C@H](O)CC[C@@H](O)C[C@@H](O)CC(=O)O[C@H]1C)C[C@H](O)[C@H]2C(=O)O | 6% | x | x | 5% | x | x
O=C(Nc1ccc(C(F)(F)F)cc1)c1cc(-c2cccnc2)nc2ccc(Br)cc12 | 5.2µM* | 11% | u | u | 5% | i
COCCNc1c2c(nc3c(-c4ccccc4)c(C)nn13)CCCC2 | 24% | u | u | 4% | u | i
CCCCOc1cccc(C(=O)Nc2sc3c(c2C(=O)OCC)CCCC3)c1 | x | x | i | x | x | i
Clc1ccc(C(Cn2ccnc2)OCc2c(Cl)cccc2Cl)c(Cl)c1 (centres undefined) | 4.6µM* | 16µM* | u | u | u | i
CCC(c1nnnn1Cc1ccccc1)N(Cc1ccccc1)Cc1cc2cc(C)ccc2[nH]c1=O (centres undefined) | x | x | i | x | x | i
O=C(NCCN1C(=O)S/C(=C\c2ccc(F)cc2)C1=O)C1CCN(S(=O)(=O)c2cccs2)CC1 | 3% | 4% | i | -2% | 15% | i
Cc1[nH]c2ccccc2c1C(=O)C(=O)N1CC=C(c2ccccc2)CC1 | u | u | u | u | 21µM* | u
CCN1CCN(Cc2ccc(NC(=O)c3ccc(C)c(/C=C/c4cnc(Nc5cc(N6CCNCC6)nc(C)n5)cn4)c3)cc2C(F)(F)F)CC1 | u | u | u | u | 18µM*! | u
CC(=O)Nc1cccc(NC(=O)c2cc(-c3cccnc3)nc3ccc(Cl)cc23)c1 | u | u | i | -1% | u | i
O=C(Nc1ccccc1N1CCCCC1)c1cccs1 | 21µM* | 0% | i | 7% | 15% | i

Assay outcomes: PubChem, National Center for Advancing Translational Sciences (NCATS)
